In a collection of fitness landscapes (doi:10.1126/science.1257360):
Over roughly 140,000 sequences, “enrichment ratio after two sorts for PhoP signalling” has its median near 0; the highest 2% begin near 11. The list comes from a sample in which the highest values are over-represented; it also holds similar and randomly drawn sequences.

B1: PhoQ; a variant is named by its letters at X, in order, P23837 (parent)
chain: MKKLLRLFFPLSLRVRFLLATAAVVLVLSLAYGMVALIGYSVSFDKTTFRLLRGESNLFYTLAKWENNKLHVELPENIDKQSPTMTLIYDENGQLLWAQRDVPWLMKMIQPDWLKSNGFHEIEADVNDTSLLLSGDHSIQQQLQEVREDDDDAEMTHSVAVNVYPATSRMPKLTIVVVDTIPVELKSSYMVWSWFIYVLSANLLLVIPLLWVAAWWSLRPIEALAKEVRELEEHNRELLNPATTRELTSLVRNLNRLLKSERERYDKYRTTLTDLTHSLKTPLXXLQXXLRSLRSEKMSVSDAEPVMLEQISRISQQIGYYLHRASMRGGTLLSRELHPVAPLLDNLTSALNKVYQRKGVNISLDISPEISFVGEQNDFVEVMGNVLDNACKYCLEFVEISARQTDEHLYIVVEDDGPGIPLSKREVIFDRGQRVDTLRPGQGVGLAVAREITEQYEGKIVAGESMLGGARMEVIFGRQHSAPKDE

Variants of: B1
Assay: enrichment ratio after two sorts for PhoP signalling (ratio (wild type AVST 3.29)); higher = more functional
Details: with PhoP (E. coli)

| Variant | enrichment ratio |
| --- | --- |
| KRVH | ≤ 0.25 |
| PCSH | ≤ 0.25 |
| ESFE | ≤ 0.25 |
| QFHQ | ≤ 0.25 |
| GIIK | ≤ 0.25 |
| IAHY | ≤ 0.25 |
| VMDH | ≤ 0.25 |
| AGCI | 14 |
| AHQM | ≤ 0.25 |
| AGCE | 6.71 |
| QGCM | 1.34 |
| RGCM | ≤ 0.25 |
| AGCL | 15.2 |
| YWCL | ≤ 0.25 |
| AGCS | 10.8 |
| TGCM | 16.3 |
| AKQM | ≤ 0.25 |
| AGWL | ≤ 0.25 |
| AGQM | 15.8 |
| YRSY | ≤ 0.25 |
| NQKY | ≤ 0.25 |
| VYPF | 1.11 |
| GMYR | ≤ 0.25 |
| RCYS | ≤ 0.25 |

| Variant | enrichment ratio |
| --- | --- |
| YPFH | ≤ 0.25 |
| AGCM | 13.6 |
| AGQP | ≤ 0.25 |
| ANCM | 6.06 |
| AWCM | ≤ 0.25 |
| YWCQ | ≤ 0.25 |
| AGCQ | 23 |
| GNWY | ≤ 0.25 |
| SFTF | ≤ 0.25 |
| HKIE | ≤ 0.25 |
| QMVR | ≤ 0.25 |
| SSVL | 13.8 |
| KRVL | ≤ 0.25 |
| KSVL | ≤ 0.25 |
| TRVL | 11.6 |
| FSVL | 11.7 |
| SLVL | 1.22 |
| VRVL | ≤ 0.25 |
| SSVA | 10.9 |
| FCVL | 0.336 |
| SHQM | 0.951 |
| ITPF | ≤ 0.25 |
| PVFC | ≤ 0.25 |
| QDST | ≤ 0.25 |

| Variant | enrichment ratio |
| --- | --- |
| QTQP | ≤ 0.25 |
| ISEK | ≤ 0.25 |
| KQRD | ≤ 0.25 |
| AYKP | ≤ 0.25 |
| EQCG | ≤ 0.25 |
| SNCG | 13.5 |
| IQCG | ≤ 0.25 |
| LQCG | ≤ 0.25 |
| SPCG | 1.67 |
| SQCG | 24.3 |
| ERSH | ≤ 0.25 |
| EHYT | ≤ 0.25 |
| THGY | 13.8 |
| NHGY | ≤ 0.25 |
| TGGY | 7.07 |
| MMGY | ≤ 0.25 |
| MFGY | ≤ 0.25 |
| MEGY | 11.2 |
| MTGY | 14.4 |
| MTGR | ≤ 0.25 |
| LTGY | ≤ 0.25 |
| ADGY | ≤ 0.25 |
| STGY | 8.87 |
| TDGY | 11.5 |

| Variant | enrichment ratio |
| --- | --- |
| GYHY | ≤ 0.25 |
| MGHH | ≤ 0.25 |
| LMID | ≤ 0.25 |
| TTGY | 20.5 |
| FSGY | ≤ 0.25 |
| YTGY | ≤ 0.25 |
| TSGY | 14.8 |
| KSGY | ≤ 0.25 |
| GTGY | ≤ 0.25 |
| EHTS | ≤ 0.25 |
| KLNV | ≤ 0.25 |
| PLEP | ≤ 0.25 |
| KFAF | ≤ 0.25 |
| KLER | 0.976 |
| LRTC | ≤ 0.25 |
| GPSH | ≤ 0.25 |
| REFT | ≤ 0.25 |
| WYPR | ≤ 0.25 |
| FIPD | ≤ 0.25 |
| AALL | 14.9 |
| IALL | 8.58 |
| AILL | 4.86 |
| LFLL | ≤ 0.25 |
| AYLL | ≤ 0.25 |

| Variant | enrichment ratio |
| --- | --- |
| HYLL | ≤ 0.25 |
| MKLL | 11.4 |
| AKLL | 14.3 |
| MYLL | ≤ 0.25 |
| HALL | 12.4 |
| HFLL | ≤ 0.25 |
| ERET | ≤ 0.25 |
| DVMR | ≤ 0.25 |
| IMCE | ≤ 0.25 |
| DQPA | ≤ 0.25 |
| YWCG | ≤ 0.25 |
| VLVV | ≤ 0.25 |
| DQYW | ≤ 0.25 |
| CFLG | ≤ 0.25 |
| KMML | ≤ 0.25 |
| AMLL | 14.2 |
| HKLL | 1.86 |
| KKLL | ≤ 0.25 |
| NMLL | ≤ 0.25 |
| TKLL | 16.2 |
| KMLL | ≤ 0.25 |
| VNCN | ≤ 0.25 |
| GPQD | ≤ 0.25 |
| AVPC | ≤ 0.25 |

| Variant | enrichment ratio |
| --- | --- |
| AVSK | 16.9 |
| AVSC | 12.2 |
| AVFQ | ≤ 0.25 |
| AVMI | 15.6 |
| AVSQ | 14.8 |
| AVTC | 6.81 |
| AVHP | ≤ 0.25 |
| AVMW | ≤ 0.25 |
| AVPS | ≤ 0.25 |
| AVWI | ≤ 0.25 |
| AVMV | 2.94 |
| MDVN | ≤ 0.25 |
| FYFS | ≤ 0.25 |
| KVID | ≤ 0.25 |
| GEKS | ≤ 0.25 |
| MTIG | ≤ 0.25 |
| NDGW | ≤ 0.25 |
| SKVW | ≤ 0.25 |
| AVTK | 17.9 |
| AVMN | 18.8 |
| AKAW | ≤ 0.25 |
| AVWN | ≤ 0.25 |
| AVRW | ≤ 0.25 |
| AVNL | ≤ 0.25 |

| Variant | enrichment ratio |
| --- | --- |
| NVAW | ≤ 0.25 |
| AVPI | 2.35 |
| AVTW | 43.5 |
| AVPA | ≤ 0.25 |
| AVFW | ≤ 0.25 |
| AVAW | 22.5 |
| LTGM | ≤ 0.25 |
| MQNP | ≤ 0.25 |
| KLMC | ≤ 0.25 |
| LHAE | ≤ 0.25 |
| DSVM | ≤ 0.25 |
| KHEF | ≤ 0.25 |
| FSFL | 1.26 |
| WYFI | ≤ 0.25 |
| EMFN | ≤ 0.25 |
| TGHM | 4.7 |
| SEHM | 23.7 |
| QEHM | 10.7 |
| KYHM | ≤ 0.25 |
| YYHM | ≤ 0.25 |
| TEHM | 58.9 |
| EAYE | ≤ 0.25 |
| GGYY | ≤ 0.25 |
| ANAM | 32.2 |

| Variant | enrichment ratio |
| --- | --- |
| AKAM | 13.1 |
| AAAM | 10.1 |
| ALWM | ≤ 0.25 |
| AIAM | 6.08 |
| ALAM | 12.2 |
| ADAM | 3.24 |
| ANIM | 4.25 |
| TLAM | 3.04 |
| IDWP | ≤ 0.25 |
| HREC | ≤ 0.25 |
| GNSH | 1.23 |
| IQIR | ≤ 0.25 |
| DTPS | ≤ 0.25 |
| GPWS | ≤ 0.25 |
| ESVV | ≤ 0.25 |
| CSFT | ≤ 0.25 |
| CSLP | ≤ 0.25 |
| CSLT | 11.7 |
| CSLA | 2.15 |
| CSLS | 21.9 |
| CSLY | 0.296 |
| NPIK | ≤ 0.25 |
| DVWP | ≤ 0.25 |
| DDAS | ≤ 0.25 |

| Variant | enrichment ratio |
| --- | --- |
| MVTH | 2.25 |
| HPAH | ≤ 0.25 |
| MVAH | 12.3 |
| QEAH | ≤ 0.25 |
| MCAH | 2.04 |
| SEAH | 31.6 |
| TEAH | 40 |
| GVAH | 0.601 |
| MKAH | ≤ 0.25 |
| MEAH | 28.9 |
| SFAH | ≤ 0.25 |
| NEAH | ≤ 0.25 |
| YETW | ≤ 0.25 |
| REHR | ≤ 0.25 |
| VKCV | ≤ 0.25 |
| MGTW | ≤ 0.25 |
| FNVE | ≤ 0.25 |
| NWYH | ≤ 0.25 |
| HLAW | ≤ 0.25 |
| VCYP | ≤ 0.25 |
| MRAI | ≤ 0.25 |
| TEFK | 1.68 |
| HPLG | ≤ 0.25 |
| MELG | 22.3 |

| Variant | enrichment ratio |
| --- | --- |
| NELG | 2.34 |
| MPLG | ≤ 0.25 |
| HELG | 12.3 |
| TELG | 27.4 |
| MFLG | 0.27 |
| HYLG | ≤ 0.25 |
| HELA | ≤ 0.25 |
| EFRW | ≤ 0.25 |
| YYAI | ≤ 0.25 |
| AISP | ≤ 0.25 |
| SFQS | ≤ 0.25 |
| NRHR | ≤ 0.25 |
| MSNW | ≤ 0.25 |
| PCTN | ≤ 0.25 |
| TDQW | ≤ 0.25 |
| LVST | ≤ 0.25 |
| RVEC | ≤ 0.25 |
| LTTF | ≤ 0.25 |
| ADTF | ≤ 0.25 |
| ASTF | 11.8 |
| AVHF | ≤ 0.25 |
| AVTF | 11.4 |
| CSTF | 15.8 |
| CITF | ≤ 0.25 |

| Variant | enrichment ratio |
| --- | --- |
| AHTF | ≤ 0.25 |
| ASHF | ≤ 0.25 |
| CTTF | ≤ 0.25 |
| ATTF | 18.8 |
| YTTF | ≤ 0.25 |
| QRGI | ≤ 0.25 |
| VSMY | ≤ 0.25 |
| YGPL | ≤ 0.25 |
| AGVR | ≤ 0.25 |
| TLEC | ≤ 0.25 |
| VESY | ≤ 0.25 |
| YITC | ≤ 0.25 |
| QKNA | ≤ 0.25 |
| AITF | 15 |
| AKTF | 2.43 |
| KSTF | ≤ 0.25 |
| IPNS | ≤ 0.25 |
| WFEY | ≤ 0.25 |
| AYPG | ≤ 0.25 |
| LTLS | ≤ 0.25 |
| TDTK | ≤ 0.25 |
| TDTI | 14.6 |
| LTLN | ≤ 0.25 |
| TDTH | 8.19 |

| Variant | enrichment ratio |
| --- | --- |
| TDYI | ≤ 0.25 |
| TDLT | 7.28 |
| TDLN | 14.9 |
| TDLA | 14 |
| KDLN | ≤ 0.25 |
| CDLS | ≤ 0.25 |
| TDLS | 18 |
| VMTR | ≤ 0.25 |
| STQS | ≤ 0.25 |
| KTAN | ≤ 0.25 |
| DFLN | ≤ 0.25 |
| NTCK | ≤ 0.25 |
| QLKF | ≤ 0.25 |
| TLQG | 11.8 |
| RGQG | ≤ 0.25 |
| NFQG | ≤ 0.25 |
| TGQG | 15.7 |
| TVQG | 14.6 |
| PLQG | ≤ 0.25 |
| KAQG | ≤ 0.25 |
| GGQG | ≤ 0.25 |
| PFQG | ≤ 0.25 |
| PVQG | ≤ 0.25 |
| NVQG | ≤ 0.25 |

| Variant | enrichment ratio |
| --- | --- |
| TFQG | 12.3 |
| VFKH | ≤ 0.25 |
| NHHA | ≤ 0.25 |
| ILFN | ≤ 0.25 |
| FTCA | ≤ 0.25 |
| STNQ | 1.23 |
| FWKT | ≤ 0.25 |
| LMTM | ≤ 0.25 |
| TMQG | 11.9 |
| HAQG | ≤ 0.25 |
| EMQG | ≤ 0.25 |
| TITY | ≤ 0.25 |
| SFAT | ≤ 0.25 |
| TTAM | 17.5 |
| TQAM | 25.5 |
| NQAM | ≤ 0.25 |
| ITAM | 0.308 |
| SQAT | 12.5 |
| FQAM | ≤ 0.25 |
| SNWM | ≤ 0.25 |
| SNAM | 13.5 |
| SNCK | 0.609 |
| GTAM | ≤ 0.25 |
| SLAT | ≤ 0.25 |
